Values joined by “and” are separate entries in the source; they are usually repeats but may differ in a detail not shown here. Equal entries are not always repeated. This is part of a sample that, as a whole, favours compounds with a hit. Of some 83,000 tested, about 20% had one in any assay.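 Cells were grown in 96-well plates and exposed to the test compound at a single concentration for 48 hours; results are reported as percent growth, with values below 10 considered active.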 Unmarked numbers belong to inactive results. Active and inactive are the calls of the source.

In the first assay the test system is HCT-15 colon. Description: NCI-60 one-dose screen, 48 h (100 = growth as untreated, 0 = no growth, -100 = all killed). The note with it: 10 µM. As for the experimental part: Growth inhibition of the HCT-15 human tumor cell line is measured as a screen for anti-cancer activity. Cells are grown in 96 well plates and exposed to the test compound for 48 hours. Compounds are tested at a single concentration, which is 10^-5 M for most compounds. The reported endpoint is percent growth (GI% or GIPRCNT), where numbers from 0 - 100% represent growth inhibition, and numbers from -100% - 0 represent cell death. For example, a value of 40 represents 60% growth inhibition. A value of 0 means no net growth occurred over the course of the experiment. A value of -40 indicates 40% of cells at the beginning of the experiment died by the end of the experiment. A value of -100 means all cells are dead at the end of the experiment.
NCI-60 Human Tumor Cell Lines Screen was performed using the standard one-dose NCI protocol, which is described in more detail at https://dtp.cancer.gov/discovery_development/nci-60/default.htm.
Compounds with GIPRCNT values below 10 were considered active. Activity score was based on GIPRCNT using the following formula: […]
Score is 0 for GIPRCNT values of 100 or above, 50 for GIPRCNT values of 0, and 100 for GIPRCNT values of -100.
Consider `S=c1nc[nH]c2nc[nH]c12`, for which the growth is 39.1%.

Staying with this assay, now noted: 10 µM unless noted.
For the molecule `COc1ccc([N+](=O)[O-])cc1OC`, the growth is 96.3% and 98.9%.
Still for that read-out and setting: to `COc1cc([C@@H]2c3cc4c(cc3[C@H](O)[C@H]3COC(=O)[C@@H]23)OCO4)cc(OC)c1OC` belongs 29.2% and 10.5%.
On the same count and under the same terms, to `COc1cc(C2c3cc4c(cc3C(OC(=O)C[n+]3ccccc3)C3COC(=O)C23)OCO4)cc(OC)c1OC` (stereo not given) belongs 4.19% (active); to `Cc1c(O)nc(N)[nH]c1=O`, 106%.
As for `C#CCOC(=O)C(N)CS` (stereo not given), the growth was 100%.
Same read-out and setting: to `C/C=C(/C(=O)NC(N)=O)C(C)C` belongs 110%; to `O=C(O)C(Cc1ccc(OS(=O)(=O)Cc2ccccc2)cc1)NS(=O)(=O)Cc1ccccc1` (stereo not given), 99.5% and 108%.
Still for that read-out and setting: to `COc1ccc(CCNC(=S)NN)cc1OC` belongs 123%; to `CC(C)(C)OC(=O)c1ccc(NCc2cc(O)ccc2O)cc1`, -30.1% (active); to `O=C(O)C#Cc1ccc(Cl)cc1`, 103%.
The same measure, in the same setting: to `Cc1c(Cl)cc(Cl)c(N)c1Cl` belongs 104%.
For the molecule `Nc1nc(N)c2cc(S(=O)(=O)c3ccccc3)ccc2n1`, the growth is 27.9% and 25.6%.
Still for that read-out and setting: to `COC(=O)C(Cc1cn(C(C)=O)c2ccccc12)P(=O)(OC)OC` (stereo not given) belongs 103%.
On the same count and under the same terms, to `CCOC(=O)c1ccncc1` belongs 108%; to `NC(=O)Cc1nc(O)cc(=O)[nH]1`, 96.9%; to `COC(=O)c1nc(N)nc(C(=O)OC)c1C(=O)c1ccc(F)cc1`, 103%.
As for `O=C1C=CC(=O)N1Cc1ccco1`, the growth is 11.6%.
`O=[N+]([O-])c1cccc(N=Cc2ccccc2)c1`: the growth was 105%.
`CCN(CC)CCO/N=C1\CC(c2ccc(OC)c(OC)c2)Oc2ccccc21` (stereo not given): the growth is 88.6%.
Still for that read-out and setting: the same measure for `CC(=O)/C(N=Nc1ccc(S(=O)(=O)c2ccc(N=N/C(C(C)=O)=C(/C)O)cc2)cc1)=C(\C)O`: 106%; for `CC(O)CCNC(c1ccccc1)C(O)c1ccccc1` (stereo not given): 109%; for `C/C=C/C(=O)OCCCCCCCCCCCC`: 123%.
Take `OC1CCCN(Cc2ccccc2)C1` (stereo not given): the growth was 116%.
The same measure, in the same setting: the same measure for `Cc1cc(Cl)nc(Nc2ccccc2)n1`: 97.4%; for `Cc1cc2nc3ccc(=[N+](C)C)cc-3sc2cc1N`: 8.48% (active) and 7.46% (active); for `COc1ccc(CCl)c(C)c1OC`: 106%.
Still for that read-out and setting: to `O=C(O)C1CSCN1` (stereo not given) belongs 109% and 96.3%.
For `CCCC(=O)Oc1ccc2ccccc2c1`, the growth is 109%.
On the same count and under the same terms, the same measure for `Nc1ccccc1SC1CC(=O)N(c2ccc(I)cc2)C1=O` (stereo not given): 88.5%; for `OCc1cccc(F)c1`: 10.2%; for `CN(C)CC(CN(C)C)C(O)c1ccccc1` (stereo not given): 99.3%.
Take `S=c1nn[nH]n1C1CCCCC1`: the growth was 115%.
Still for that read-out and setting: the same measure for `S=c1ccc2ccccc2[nH]1`: 102% and 113%.
The same measure, in the same setting: to `COC(=O)c1nc(N)nc(C(=O)OC)c1C(=O)c1cccc2ccccc12` belongs 102%; to `O=c1[nH]c(=O)c2[nH]c(=O)[nH]c2[nH]1`, 99%.
For `CCCCC/C(C)=N\NC(N)=S`, the growth was 79.4%.
The same measure, in the same setting: to `COc1cc(NCCCCCNC(C)C)c2ncccc2c1` belongs 96.7% and 96.6%.
Still for that read-out and setting: the same measure for `COc1ccc(/C=C/C(=O)O)cc1OC`: 106% and 103%.

The same assay, now with this note: 50 µM.
`S=c1nc[nH]c2nc[nH]c12`: the growth was 15.6%.

These data come from PubChem BioAssay (NCI).
